In all, about 65,000 compounds went through this assay and about 2,100 (3.2%) showed an effect of 50% or more. The median lay at about -52%. The entries come from a sample that favours strong results as a whole.

The test system of this experiment is Plasmodium falciparum. Kind of experiment: Screen against P. falciparum Asexual Blood Stage (ABS), at 5uM. The format is functional, Dd2. Particulars: tested at 5 uM.
With `CCOC(=O)C1CCN(C(=O)CN2CCCC2c2cc(C)no2)CC1` (stereo not given), the INHIBITION was -126%.

`CN(C)CC1(O)CCCN(C(=O)CCn2cc(Cl)cn2)C1` (stereo not given): the INHIBITION was -101%. The value for `COc1ccc(C[C@@H]2CC[C@H](CN(C)C3CCN(C)CC3)O2)cc1` was 50.9%; that for `c1cc(CNCCc2cn3ccccc3n2)c2c(c1)OCCCO2` was -57.2%; that for `COc1ccccc1-n1nc(CC(C)C)nc1Cc1nnc(N)s1` was -59.7%. The value for `Cc1nc(CNC(=O)Nc2ccc3c(c2)CCCN3C)sc1C` was 60.4%; that for `O=C(CN1CCCC1Cn1cncn1)Nc1ccc(Cl)cn1` (stereo not given) was -112%.

As to `OC1(CN2CCCCC2)CCN(Cc2c[nH]c(CC3CCCC3)n2)C1` (stereo not given), the INHIBITION amounted to 54.6%.

As to `O=C(Cn1ccnc1)N1C[C@@H]2CC[C@H](Oc3ccc(Cl)cc3)[C@@H]2C1`, the INHIBITION is given as -41.4%. With `Fc1ccc(CN2CCc3ncnc(C4CCOC4)c3CC2)cc1` (stereo not given), the INHIBITION is -78.8%. The figure for `CCc1noc(C(C)N(C)CC(=O)Nc2ccc(Cl)c(C(F)(F)F)c2)n1` (stereo not given) is -75.8%.

With `Cc1cc(S(=O)(=O)N2CCCN3CCCC3C2)ccc1F` (stereo not given), the INHIBITION worked out at 69.1%. The figure for `Cc1nc(COC[C@H]2CCC[C@]23CN(CC2CC2)CCO3)cs1` is 32.7%. With `CCc1nnc(Nc2cccc(C3CCN(S(=O)(=O)N(C)C)CC3)n2)s1`, the INHIBITION is given as 7.99%. The figure for `Clc1cc(CN2CCCC(Cn3cncn3)C2)c2ncccc2c1` (stereo not given) is 39.2%; for `CCc1nc(C)sc1CNC1CCN(Cc2ccccc2)C1` (stereo not given) it is -2.57%; for `CC(C)Nc1ncnc2c1CCN(C(=O)N1CCOCC1)CC2` it is -114%. `c1ccc(-n2cc(CN3CCCC3Cn3cncn3)nn2)cc1` (stereo not given): the INHIBITION was -14%. The value for `N#Cc1ccc(N2CCCC3(CCN(c4cccnc4)CC3)C2)cc1` was -71.3%. The figure for `CCn1c(CN(C)Cc2csc(C)n2)nc2cc(F)ccc21` is 61%. The value for `C[C@@H]1CN(C2(C(=O)N3CCOCC3)Cc3ccccc3C2)C[C@H](C)O1` was -22.3%; that for `O=C(Cn1ccnc1)N1C[C@@H]2CC[C@H](Oc3ccccc3Cl)[C@@H]2C1` was -43.2%. On to `CN(C)c1ccccc1CN1CCCCC1CNS(C)(=O)=O` (stereo not given), for which the INHIBITION is reported as 60.5%.

As for `CNC(=O)N1CCC2(CC1)c1ncc(-c3cccc(F)c3)n1CCN2C`, the INHIBITION is given as -74%. With `CC(C)(C)CN1CCCC12CCN(S(=O)(=O)c1ccccc1)C2` (stereo not given), the INHIBITION is 32.5%. For the compound `CN1CCCC1CNC(=O)CCCOc1ccc(I)cc1` (stereo not given), the INHIBITION is on record as 59.8%. Consider `Cc1cc(C)c(CNC(=O)N2CCCC2c2cc(C)on2)c(=O)[nH]1` (stereo not given), for which the INHIBITION is reported as -65.3%. The figure for `CNC(=O)c1nc(CN2CCOC(C(F)(F)F)C2)no1` (stereo not given) is -43.7%.

For the compound `CN(Cc1cccnc1)c1nc(-c2ccccn2)nc2c1CCNCC2`, the INHIBITION worked out at 55.3%. As to `COc1ccc2[nH]cc(-c3ccnc(N4CCC(C)CC4)n3)c2c1`, the INHIBITION was -172%. The figure for `Cc1ccc(C(=O)N2CCOC3(CCCC3)C2)c(=O)[nH]1` is -106%.

On to `COC(=O)c1c(Cl)c(C)nc2onc(C)c12`, for which the INHIBITION is on record as -117%. With `Cc1cc2n(n1)CCN(c1nc(N(C)C)nc3c1CCNC3)C2`, the INHIBITION is 57.8%.

Consider `O=C(NCCCSc1ccc(F)cc1)C1CCc2cn[nH]c2C1` (stereo not given), for which the INHIBITION is given as -54.6%. For `Cc1n[nH]c(C)c1-c1cc(-c2cccc(O)c2)nc(N)c1C#N`, the INHIBITION was found to be -71.8%.

Consider `CN(C)C1CCC2(CCN(Cc3cccnc3)CC2)c2ccccc21` (stereo not given), for which the INHIBITION was 31.3%.

With `CCN1CCCC(O)(c2nc(C)c(CCOc3ccc(F)cc3)s2)CC1` (stereo not given), the INHIBITION came to 23.9%. For the compound `COc1cccc(CC(=O)N2CCCC2c2nc(C)c(C)c(O)n2)c1` (stereo not given), the INHIBITION is -102%.

`O=S(=O)(c1ccccc1)N1CCC2(CCCN2Cc2cccc(Cl)c2)C1` (stereo not given): the INHIBITION is 18.8%. As to `Cc1cc(C)cc(N2CCN(C(=O)CCN3C[C@H]4CC[C@@H]3C4)CC2=O)c1`, the INHIBITION was determined as 62.1%. The value for `COCCOc1ccccc1C(=O)N1CCCC(c2cc(C)[nH]n2)C1` (stereo not given) was -15.2%; that for `CN(C)c1nc(N)nc(CN2CCCC2c2ccsc2)n1` (stereo not given) was 26.9%; that for `CC(C)n1c(=O)c2ccccc2n(CCN(C)C)c1=O` was 36.1%. The value for `COc1ccc(CNc2cnn(C)c(=O)c2Cl)cc1` was -21.1%; that for `Cc1nn(C)c(N2CCCN(C)CC2)c1CNC(=O)CCC(C)C` was -12.6%. The value for `CC(C)N(C)CC(=O)NCc1ccccc1N1CCN(C)CC1` was 43.8%. On to `O=C1N(Cc2ccc(F)c(F)c2)CCCC12CCN(C1CCCCC1)C2` (stereo not given), for which the INHIBITION is 60.9%. The figure for `COc1ccccc1N1CCC(CNS(=O)(=O)c2c(C)nn(C)c2C)C1` (stereo not given) is -22.2%; for `Clc1cc(CN2CCCC2Cn2cncn2)c2ncccc2c1` (stereo not given) it is 2.88%; for `CC(=O)N1CCC(NCc2cccnc2N(C)Cc2ccccc2)CC1` it is -57.8%. The value for `CCc1c(C)nc2cc(C3CCN(Cc4cccnc4)C3)nn2c1O` (stereo not given) was -81.6%. In the case of `CC(C)C1CN(C(=O)c2cn3cc(Cl)cnc3n2)CCCN1CC1CC1` (stereo not given), the INHIBITION is -26.8%.

For the compound `CC(Cn1cccn1)NCc1nc(-c2cccnc2)no1` (stereo not given), the INHIBITION was -56%. As to `CN(CC1CC1)c1ccc2ccc(C(=O)NCCc3ccccc3)cn12`, the INHIBITION was -46.3%. The value for `CCC[C@H]1CN(S(=O)(=O)c2ccccc2)C[C@@H]1N` was 16.5%; that for `CN(C)c1ncc(CNC(=O)Nc2ccc(C(F)(F)F)cc2)n1C` was 68.3%. The figure for `COc1nn(C)c2c1CCCN(C(=O)c1cccs1)C2` is -22.1%; for `CCC1c2ccccc2CCN1CCCS(C)(=O)=O` (stereo not given) it is -4.08%; for `N[C@@H](C(=O)N1CCN(c2ccccc2Cl)C(=O)C1)c1ccccc1` it is -17.6%.

`Cc1ccc(CN2CCc3nnc(COCCN(C)C)n3CC2)o1`: the INHIBITION is -116%. The value for `O=C(CNCC1(O)CCCN(Cc2cccc(F)c2F)C1=O)NC1CC1` (stereo not given) was -93.9%.

For the compound `Cc1nc(C2(O)CCCNCC2)sc1CCOc1ccccc1Cl` (stereo not given), the INHIBITION stood at 54.5%. In the case of `Brc1ccc(-c2nnc(CN(Cc3cccs3)CC3CCCO3)o2)s1` (stereo not given), the INHIBITION is reported as -45.2%. The value for `N#Cc1c(Cl)nsc1NCCCN1C(=O)COc2ccccc21` was 58.1%. The value for `Cn1cc(NC(=O)N2CCC(c3ccccc3)CC2)ccc1=O` was -187%; that for `CN(C)CC(=O)N1CCC2(CCc3ccc(-c4ccncc4)cc32)CC1` was -41.7%; that for `Cc1[nH]c2ccccc2c1CCNc1ncnc2c1CCNCC2` was -68.4%. The value for `Cc1ccc(N2CCCC(NCc3ccc(C)s3)C2)nn1` (stereo not given) was -34.1%; that for `CCN(CC)CCn1cnc(-c2ccccc2)c1-c1cnc(C)s1` was 54.2%; that for `O=C(NCc1ccccc1Cl)c1[nH]nc2c1CS(=O)(=O)CC2` was -148%. Regarding `Clc1ccc(CN2CCCC(Cn3cncn3)C2)c2ncccc12` (stereo not given), the INHIBITION worked out at 64.6%. The value for `CC(C)Cc1noc(CN(C)c2ncccn2)n1` was -64.8%; that for `CCN1CCCC(CNC(=O)CCc2ccc(OC)c(F)c2)C1` (stereo not given) was -71.6%; that for `CO[C@@H]1CCN(Cc2nccs2)C[C@@H]1Cc1ccccc1` was -9.75%. Take `Fc1cccc(OC2CCN(Cc3ncc[nH]3)CC2)c1`: the INHIBITION was 36.9%.

In the case of `Cn1ncc2c(NC3CCC(N)CC3)nc(C(C)(C)C)nc21` (stereo not given), the INHIBITION was determined as 65.3%. In the case of `COc1ccc(CN2CCC(C(N)=O)C2)c(Br)c1OC` (stereo not given), the INHIBITION is on record as -93.4%. Consider `Cc1cccn2cc(CN3CCCC(c4noc(C5CC5)n4)C3)nc12` (stereo not given), for which the INHIBITION worked out at 54.6%.

For `COc1ccc(C2=CCN(C(=O)CN(CC(N)=O)C(C)C)CC2)cc1`, the INHIBITION is given as -68.8%. The value for `COc1cc2c(cc1CNC(=O)C(C)n1ccnc1C(C)C)CCC2` (stereo not given) was 60.2%; that for `COc1cccc(CN2C[C@@H]3COC[C@]3(COCc3ccncc3)C2)c1` was 33.5%; that for `c1cc(NCc2ccncc2)nc(C2CCCNC2)c1` (stereo not given) was -2.22%. On to `Cc1cccc(-c2nccnc2C2CCCN(C)C2)c1C` (stereo not given), for which the INHIBITION was determined as 2.65%. Take `CC(C)c1nc(N2CCC(N3CCCC(O)C3)CC2)c2cnn(C)c2n1` (stereo not given): the INHIBITION is -33.8%. `Cn1cc(N2CC3(CCN(Cc4ccoc4)CC3)OCC2=O)cn1`: the INHIBITION is listed as -50.3%. On to `Oc1ccc(Cl)cc1CNCc1ccccc1C(F)(F)F`, for which the INHIBITION is reported as 64.5%. For the compound `CSc1ccc(-c2noc(CN(CC(C)C)CC(C)C)n2)cc1`, the INHIBITION is -63.5%. Turning to `CCc1nccn1-c1nccnc1C1CCN(C(=O)COC)CC1`, the INHIBITION is given as -25.8%. Consider `CCc1c(C)nc2cc(C3CCN(Cc4cccc(F)c4)C3)nn2c1O` (stereo not given), for which the INHIBITION was found to be 5.05%. Take `O=C(c1cc(Cl)ccc1OC1CCN(C2CCCC2)CC1)N1CC(O)C1`: the INHIBITION is recorded as -96%. The value for `CCC(CC)C(=O)NCc1cn2cc(Br)ccc2n1` was 1.4%; that for `Cc1ccc(CN(Cc2c[nH]cn2)C2CC(C)(C)NC(C)(C)C2)o1` was -50.8%; that for `Cc1nccn1[C@@H]1CC[C@@H](N(C)S(=O)(=O)c2cccc(F)c2)[C@H]1O` was -107%. Regarding `O=S(=O)(NCC1(O)CCOc2ccccc21)c1ccc(Br)s1` (stereo not given), the INHIBITION is on record as 59.2%. `Cc1ccc2ncccc2c1CN1CC[C@H](N(C)C)[C@H](CCC(=O)O)C1`: the INHIBITION is -3.92%. The figure for `CCNc1ncc(CN2C[C@@H]3CC[C@H]2CN(C(=O)C2CCC2)C3)cn1` is -47.5%; for `Cc1ccc(OCc2occc2C(=O)O)cc1` it is -66.2%; for `O=S(=O)(NCc1ccccc1)N(Cc1ccccn1)CC1CCCO1` (stereo not given) it is -181%. Take `O=C([C@@H]1CCO[C@@H]2CCN(Cc3cccs3)C[C@H]21)N1CCCCO1`: the INHIBITION is -36.6%. The value for `Cc1cccc(NC(=O)c2[nH]nc(C(C)C)c2Br)n1` was 57.6%. The figure for `Oc1ccc2oc3c(c2c1CN1CCOCC1)CCCC3` is 19.1%; for `Cc1ccc(N2CCCC(NCc3c(C)noc3C)C2)nn1` (stereo not given) it is -2.57%. The value for `CC(C)NCC1(COc2ccccc2)C[C@@H](O)[C@@H](O)C1` (stereo not given in full) was 60.4%; that for `COCCOc1ccc(CNc2nc3ccccc3nc2N)cn1` was -49.5%; that for `CC(C)Oc1cccc(CNC(Cc2ccsc2)c2nccs2)c1` (stereo not given) was -29.2%.

The values are drawn from ChEMBL document CHEMBL4513216, “Probing the Open Global Health Chemical Diversity Library for Multistage-Active Starting Points for Next-Generation Antimalarials” (ACS Infect Dis, 2020).
